Lassa entry inh – qHTS for Inhibitors of binding or entry into cells for Lassa Virus | Lassa virus pseudotype entry inhibition, cell reporter | Potency, µM (series often up to 37.9 µM), for inactives: at the highest dose activity change, negative = inhibition, hits mostly inhibitors | 300,000 tested, 1.2% active; calls by dose curve; tested in HEK293 cells; further: potency means the concentration at half of the fitted maximal effect; nearly all actives have a fitted effect of over 50% in size
HCV inhibitor – qHTS Assay for Inhibitors of Hepatitis C Virus (HCV); 340,000 tested, 3.4% active; Potency, µM (top dose mostly 41.8 µM), for the others: at the top dose activity change, negative = inhibition, most hits filed as inhibitors; Huh7.5.1 HCVcc-Cre infection, luciferase reporter, 44 h; further: potency means the concentration at half of the fitted maximal effect
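Luciferase read-out (15 sec integration) after a 15 min room-temperature substrate step quantifies HCVcc-Cre infection. Cells, 1,000 per well, had compound added 4 h post-plating, then virus at ~0.5 moi, and were cultured 44 h.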
Pf growth 48h – Primary qHTS for delayed death inhibitors of the malarial parasite plastid, 48 hour incubation | P. falciparum luciferase growth in erythrocytes, 48 h | Potency, µM (titrated, usually from 28.7 µM), without a hit: at the highest dose activity change, negative = inhibition, most hits filed as inhibitors | 310,000 tested, 5.9% active | AID 504832, 2011; further: potency means the concentration at half of the fitted maximal effect
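Luciferase-expressing parasites in RBCs, 2% Hct / 0.1% parasitemia final; RPMI 1640 + 0.5% Albumax; 37 C, 5% CO2, one generation; luminescence read-out, lower signal = inhibition.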
Marburg entry inh – qHTS for inhibitors of binding or entry into cells for Marburg Virus | Marburg virus pseudotyped entry inhibition, cell reporter | Potency, µM (top dose mostly 37.8 µM), for inactives: top-dose activity change, negative = inhibition, usual class: inhibitors | 300,000 tested, 1.8% active; calls by dose curve; tested in HEK293 cells; further: potency means the concentration at half of the fitted maximal effect
HCMV antiviral – qHTS Assay for inhibitors of the human cytomegalovirus (HCMV) | activity change, negative = inhibition, % at 57.5 µM | HFF cells, HCMV-luciferase reporter, 72 h; hits give low values | 410,000 tested, 4.5% active | AID 1259415, 2018; in the data active means activity change below about -60%; inconclusive means no clear call, values can overlap the other calls; inactive means above about -39%
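Human foreskin fibroblasts infected with luciferase-reporter HCMV at MOI 1 PFU/cell, compounds at two doses. Luciferase measured 72 h post infection; normalized to buffer-only basal and Salinomycin (10uM) controls.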
Pf growth 96h – Primary qHTS for delayed death inhibitors of the malarial parasite plastid, 96 hour incubation; P. falciparum luciferase reporter growth, 96 h; Potency, µM (top dose mostly 28.7 µM), for inactives: at the highest dose activity change, negative = inhibition, usual class: inhibitors; 320,000 tested, 6.9% active; AID 504834, 2011; further: potency means the concentration at half of the fitted maximal effect
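Erythrocytes infected with luciferase-expressing P. falciparum were dispensed at 2% hematocrit and 0.05% parasitemia (final), then incubated with compounds 96 hours at 37 C in 5% CO2. Luminescence after detection reagent addition reported growth.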
An asterisk follows results filed as active; i = inactive; ? = inconclusive; . = not tested or not shown; + = active, no number; [ ] = dose if it differs, or a comment. This is a sample that favours compounds with a hit; in the whole collection about 14% have one here. Unless noted, the call rests on the fitted dose curve; in most records, active means well fitted inhibition curve with a large enough effect; inconclusive means small, poorly fitted or top-dose-only effect, or another doubt; inactive means no such curve, though single readings can be large or run the other way. On the % scale 0 is the no-effect control and ±100 the full control effect.

SMILES | Lassa entry inh | HCV inhibitor | Pf growth 48h | Marburg entry inh | HCMV antiviral | Pf growth 96h
O=C1C=C(c2cccs2)C[C@H](c2ccccc2)[C@H]1n1nnc([N+](=O)[O-])n1 | ? | ? | ? | 1.26µM* | -80.2* | ?
COc1ccc(-c2nn(-c3ccccc3)cc2C(=O)N/N=C/c2ccc([N+](=O)[O-])o2)cc1 | ? | -21.9% | 2.62µM* | 2.2%[46.1 µM] | ? | 3.9%
O=c1c(Cl)c(Cl)cnn1Cc1ccccc1Cl | 13µM* | 2.82µM* | -0.9% | 6.51µM* | -101.0* | ?
CC(C(=O)NCc1ccccc1)N1Cc2ccccc2C1=O (stereo not drawn) | -1.2%[46.1 µM] | . | . | . | -12.4 | .
CC(=O)Nc1ccc(S(=O)(=O)N2CCN=C2SCc2ccc([N+](=O)[O-])cc2)cc1 | ? | 10µM* | ? | 12.6µM* | ? | ?
Cc1ccc(C)c(/C=C/C(=O)c2ccccc(=O)c2O)c1 | ? | ? | 4.15µM* | ? | -101.2* | 1.47µM*
COc1cc(/C=C(\C#N)c2ccccn2)ccc1OCc1ccccc1Cl | ? | ? | 1.85µM* | ? | -25.4 | 2.33µM*
COc1ccc2[nH]c(C)cc(=O)c2c1 | -2.0% | 12.2% | -17.6% | -6.4% | -12.8 | -29.5%
Cc1cc(NC(=O)CN2C(=O)/C(=C/c3cccc(Br)c3)SC2=S)no1 | 15.0%[46.1 µM] | 12.7% | 6.2% | 0.0%[46.1 µM] | 19.7 | 39.4%
Cc1ccccc1CNC(=O)c1ccc2c(c1)N(Cc1ccccc1)CCS2 | . | . | . | 8.91µM* | -33.5 | .
CCN(CC)S(=O)(=O)c1ccc(OCC(=O)NCc2ccccc2)cc1 | ? | -0.2% | ? | -18.4% | -3.3 | 9.28µM*
CCOc1ccc(OCC)c(NC(=O)C2CCCN(S(=O)(=O)c3cnc[nH]3)C2)c1 (stereo not drawn) | . | ? | . | . | -33.6 | 4.65µM*
O=C(Nc1cccc(-c2nnc(-c3ccccc3)o2)c1)C1CC1 | -16.6% | 14.1µM* | ? | ? | ? | 33.8%[1.15 µM]
COc1ccccc1-c1sc2cc3c(cc2c1-c1ccc(O)cc1)OCO3 | . | ? | . | . | -21.2 | .
Oc1ccccc1C1=NN(c2ccccc2)C(c2ccc(F)cc2)C1 (stereo not drawn) | -23.5%[46.1 µM] | -18.5% | ? | -9.8%[46.1 µM] | -73.7* | 10.4µM*
CCCCC(=O)N(C)c1c(CC)nc2c(OCCOc3ccccc3)cccn12 | . | . | . | . | -11.6 | .
O=C(c1cccs1)N1CCC(C(=O)N2CCN(Cc3ccc4c(c3)OCO4)CC2)CC1 | -3.3% | -14.7% | 10.6% | ? | ? | 23.5%
CCC(=O)Nc1nc(C)c(-c2csc(Nc3ccccn3)n2)s1 | ? | 11.2µM* | 13.2% | ? | 178.1 | 6.1%
Cc1cccc(Nc2nc(N)nc(CN3CCN(c4ccccc4)CC3)n2)c1 | -4.5% | -19.7% | ? | 1.5% | 43.8 | .
CN1C/C(=C/c2ccsc2)C(=O)/C(=C/c2ccsc2)C1 | ? | ? | 2.1% | 5.01µM* | -85.7* | ?
COc1ccc(OCc2nc(C#N)c(NCc3ccccc3Cl)o2)cc1 | -23.8%[46.1 µM] | . | . | 5.0%[46.1 µM] | -30.5 | .
Fc1ccc(CNc2ncnc3c2c(-c2ccccc2)cn3-c2ccccc2)cc1 | 18.5%[46.1 µM] | . | . | . | -0.3 | .
Cc1cc(Nc2ccc3c(c2)OCCO3)c2cc(Cl)ccc2n1 | 9.1% | ? | 7.38µM* | -26.3% | -93.4* | 246.5%
COc1ccc(OC(=O)N(C)C[C@@H]2OCc3cn(nn3)CCCC(=O)N([C@@H](C)CO)C[C@H]2C)cc1 | . | . | . | . | 10.3 | .
COC(=O)c1ccc(OC(=O)c2ccc(OCc3c(C)noc3C)c(OC)c2)cc1 | . | . | 14.5% | . | . | 10.4µM*
SMILES | Lassa entry inh | HCV inhibitor | Pf growth 48h | Marburg entry inh | HCMV antiviral | Pf growth 96h
CCOCCn1c(CN(C)Cc2ccccc2)nc2c1c(=O)n(C)c(=O)n2C | . | -24.1% | -6.3% | . | 18.9 | 17.5%
COCCN1C[C@@H](CO)O[C@@H](n2cnc3c(NCCCO)ncnc32)C1 | . | . | . | . | -32.8 | .
COc1ccc(CC(=O)Nc2nc(C)cs2)cc1 | -3.8% | 20.0% | 36.6% | ? | 46.3 | ?
COc1ccc(C)cc1NC(=O)COC(=O)C1COc2ccccc2O1 (stereo not drawn) | . | 0.3% | . | . | -91.6* | .
Cc1ccc2nc(NCc3ccccc3)c3nnnn3c2c1 | ? | . | . | . | 64.3 | .
CCOC(=O)C1(Cc2ccccc2C(F)(F)F)CCN(Cc2ccc(COC)o2)CC1 | ? | 8.91µM* | ? | ? | ? | ?
CN(c1ccc(C(=O)N/N=C/c2cccc([N+](=O)[O-])c2)cc1)S(=O)(=O)c1ccccc1 | ? | 12.6µM* | 6.57µM* | ? | -9.7 | ?
Cc1cccc2c1-c1sc(C(=O)Nc3nccs3)cc1CO2 | . | ? | . | . | ? | 8.28µM*
Cc1ccc2nc(N(Cc3cccnc3)C(=O)C3CCCCC3)sc2c1 | 9.2%[46.1 µM] | . | . | . | -7.0 | .
CCOC(=O)c1c(-c2ccccc2)[nH]c2ccc(O)cc12 | -6.9% | 11.2µM* | -6.2% | ? | -11.9 | .
FC(F)(F)c1cc(N2CCN(Cc3ccccc3)CC2)c2ccccc2n1 | -15.2% | -22.4% | ? | -9.3% | -0.3 | 9.28µM*
Cc1ccc(C)c(Nc2nc3nonc3nc2N2CCOCC2)c1 | 8.7% | 4.7% | 23.0% | 10.3% | -5.2 | 3.1%
CC1(C)Cc2c(c(N3CCOCC3)nc3sc4c(NCCN5CCOCC5)nnnc4c23)CS1 | . | 11.2µM* | ? | . | 4.5 | ?
O=C(NCC1CC1)[C@@H]1[C@@H](CO)[C@@H]2Cn3c(cccc3=O)[C@@H]2N1Cc1cccc(F)c1 | . | . | . | . | -4.1 | .
C[C@H]1[C@H](OC(=O)CCC(=O)NCc2ccc(C(=O)O)cc2)O[C@@H]2O[C@@]3(C)CC[C@H]4[C@H](C)CC[C@@H]1C24OO3 | ? | ? | 0.0185µM* | ? | . | 0.0033µM*
CN(c1ccccc1)S(=O)(=O)c1ccc(Cl)c(C(=O)Nc2nc3ccccc3[nH]2)c1 | ? | ? | ? | ? | ? | 6.57µM*
c1ccc2nc(-c3ccc(N4CCOCC4)cc3)ccc2c1 | 3.66µM* | ? | 69.3% | 2.31µM* | -26.7 | 104.7%
COc1ccc(C)cc1NC(=O)C1COc2ccccc2O1 (stereo not drawn) | -0.5%[46.1 µM] | ? | -3.0% | ? | -11.6 | ?
CCOc1ccc(C(C(=O)NC2CCCC2)N(Cc2ccccc2)C(=O)c2nsc(Cl)c2Cl)cc1 (stereo not drawn) | . | ? | 13.1µM* | . | 5.9 | ?
CCOc1ccc(C(=O)N2CCN(Cc3cc(=O)n4nc(-c5ccccc5Cl)sc4n3)CC2)cc1 | -6.8%[46.1 µM] | . | . | . | 10.8 | .
CCC(C(=O)NC1CCCC1)N(C(=O)Cn1nnc(-c2cccs2)n1)c1cnc2ccccc2c1 (stereo not drawn) | -5.4% | 8.8% | 11.7µM* | ? | -13.7 | -2.0%

Source: PubChem
